Common to all, as to experiment: DAPPL (digital affinity profiling via proximity ligation, sequencing); 10 mM Tris-HCl pH 7.5, 50 mM NaCl, 1 mM DTT, 4% glycerol, room temperature, 30 min; GST-TFs on glutathione beads, 16-mer random dsDNA library, 0.1% formaldehyde crosslink after washing; high values mean tight binding
What all share (conditions): protein: recombinant; tags: N-terminal GST; dsDNA, one strand shown

The target in one assay is T1, ERF (Homo sapiens, UniProt P50548 1-548).
T1 sequence: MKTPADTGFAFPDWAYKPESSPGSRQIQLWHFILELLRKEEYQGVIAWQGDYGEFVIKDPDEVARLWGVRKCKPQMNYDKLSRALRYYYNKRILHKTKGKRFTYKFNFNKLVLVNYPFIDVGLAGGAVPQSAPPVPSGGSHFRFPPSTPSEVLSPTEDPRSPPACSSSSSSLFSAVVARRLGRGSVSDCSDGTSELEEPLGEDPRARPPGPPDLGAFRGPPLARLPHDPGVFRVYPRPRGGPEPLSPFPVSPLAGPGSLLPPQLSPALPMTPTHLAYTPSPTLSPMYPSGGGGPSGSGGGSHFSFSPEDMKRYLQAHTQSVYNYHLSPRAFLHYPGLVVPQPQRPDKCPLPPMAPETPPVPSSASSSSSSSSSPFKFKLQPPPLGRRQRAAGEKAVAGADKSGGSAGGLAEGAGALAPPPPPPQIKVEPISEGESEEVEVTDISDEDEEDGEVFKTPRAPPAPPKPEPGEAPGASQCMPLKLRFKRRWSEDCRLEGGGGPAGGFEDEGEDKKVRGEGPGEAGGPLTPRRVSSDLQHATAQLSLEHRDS
The method in brief:
(§1)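 Pools of DNA-barcoded human transcription factors, expressed in yeast as GST fusions on glutathione beads and combined with a tag-only sample, were incubated with 200 nmole of a 16-mer random double-stranded DNA library. Incubation took 30 min at room temperature in Tris/NaCl/DTT/glycerol buffer and was followed by washing, 0.1% formaldehyde crosslinking, proximity ligation (BsaI/T4 ligase, 1 h, 37 °C), PCR amplification and sequencing on an Illumina NextSeq500. Binding signal is the ratio of a hexamer's read frequency for a factor to its frequency for the tag-only sample.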

The target of another assay is T2, ETV3L (Homo sapiens, UniProt Q6ZN32 1-361).
T2 sequence: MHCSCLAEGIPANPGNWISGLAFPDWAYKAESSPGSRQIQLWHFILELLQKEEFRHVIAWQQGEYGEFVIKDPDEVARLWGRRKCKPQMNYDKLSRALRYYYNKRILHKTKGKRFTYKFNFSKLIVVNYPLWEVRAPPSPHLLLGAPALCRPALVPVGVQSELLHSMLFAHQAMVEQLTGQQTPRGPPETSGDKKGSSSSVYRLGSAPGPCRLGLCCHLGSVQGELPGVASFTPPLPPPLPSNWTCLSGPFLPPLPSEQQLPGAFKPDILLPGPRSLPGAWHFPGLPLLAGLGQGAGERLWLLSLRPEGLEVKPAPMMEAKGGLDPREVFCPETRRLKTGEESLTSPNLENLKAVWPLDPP
The procedure, abridged: as §1

Another assay deals with T3, ETS2 (Homo sapiens, UniProt P15036 1-469).
T3 sequence: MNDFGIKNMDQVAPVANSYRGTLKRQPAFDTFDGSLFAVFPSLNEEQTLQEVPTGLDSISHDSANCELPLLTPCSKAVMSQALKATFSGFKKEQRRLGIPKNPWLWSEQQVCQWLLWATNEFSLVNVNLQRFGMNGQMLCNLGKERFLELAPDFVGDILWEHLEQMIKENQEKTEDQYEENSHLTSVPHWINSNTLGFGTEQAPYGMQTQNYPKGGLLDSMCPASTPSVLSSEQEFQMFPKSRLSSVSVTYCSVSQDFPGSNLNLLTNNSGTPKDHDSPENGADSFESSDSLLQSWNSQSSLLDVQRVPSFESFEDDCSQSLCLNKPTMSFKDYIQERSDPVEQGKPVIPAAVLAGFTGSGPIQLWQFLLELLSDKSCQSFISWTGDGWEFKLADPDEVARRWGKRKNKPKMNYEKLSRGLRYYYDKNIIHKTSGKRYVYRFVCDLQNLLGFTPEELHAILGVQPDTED
The procedure, abridged:
as §1

For a further assay, the target named is T4, ETV7 (Homo sapiens, UniProt Q9Y603 1-341).
T4 sequence: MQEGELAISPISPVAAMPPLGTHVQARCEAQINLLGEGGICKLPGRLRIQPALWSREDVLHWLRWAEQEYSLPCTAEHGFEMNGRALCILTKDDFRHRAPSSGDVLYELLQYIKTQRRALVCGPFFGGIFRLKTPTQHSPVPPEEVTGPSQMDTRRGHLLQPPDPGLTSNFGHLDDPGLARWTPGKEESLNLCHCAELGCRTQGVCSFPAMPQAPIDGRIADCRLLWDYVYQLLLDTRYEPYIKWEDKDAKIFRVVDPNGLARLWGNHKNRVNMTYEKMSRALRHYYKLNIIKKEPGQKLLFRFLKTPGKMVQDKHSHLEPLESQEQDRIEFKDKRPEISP
The procedure, abridged:
as §1

The next assay concerns the target T5, ELF5 (Homo sapiens, UniProt Q9UKW6-2 1-255).
T5 sequence: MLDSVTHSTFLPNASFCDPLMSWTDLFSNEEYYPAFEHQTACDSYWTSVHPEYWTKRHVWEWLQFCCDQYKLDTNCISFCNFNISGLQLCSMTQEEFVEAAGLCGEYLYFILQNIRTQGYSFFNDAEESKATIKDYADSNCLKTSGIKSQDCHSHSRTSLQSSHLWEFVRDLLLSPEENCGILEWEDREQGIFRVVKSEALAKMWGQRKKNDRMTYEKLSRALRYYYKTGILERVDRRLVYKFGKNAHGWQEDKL
The method in brief: as §1

In another assay the target is T6, ETV3 (Homo sapiens, UniProt P41162-2 1-143).
T6 sequence: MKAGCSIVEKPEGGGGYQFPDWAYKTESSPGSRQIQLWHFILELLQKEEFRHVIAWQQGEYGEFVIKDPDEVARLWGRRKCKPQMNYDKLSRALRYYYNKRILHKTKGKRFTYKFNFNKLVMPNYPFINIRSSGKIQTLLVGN
The method in brief: as §1

Another assay concerns the target ETV6 (Homo sapiens, UniProt P41212 1-452). The procedure, abridged: as §1
Another assay has as its target T7, SPDEF (Homo sapiens, UniProt O95238 1-335).
T7 sequence: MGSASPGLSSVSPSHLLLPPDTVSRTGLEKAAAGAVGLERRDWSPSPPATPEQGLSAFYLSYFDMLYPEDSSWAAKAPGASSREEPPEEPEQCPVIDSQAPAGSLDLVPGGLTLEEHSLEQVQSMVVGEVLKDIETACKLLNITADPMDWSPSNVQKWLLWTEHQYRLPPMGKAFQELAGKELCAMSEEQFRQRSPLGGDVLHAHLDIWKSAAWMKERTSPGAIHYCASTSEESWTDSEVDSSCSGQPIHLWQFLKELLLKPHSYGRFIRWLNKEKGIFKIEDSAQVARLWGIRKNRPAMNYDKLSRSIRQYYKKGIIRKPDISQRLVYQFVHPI
The method in brief: as §1

Sequence of ETV6 (P41212 whole entry): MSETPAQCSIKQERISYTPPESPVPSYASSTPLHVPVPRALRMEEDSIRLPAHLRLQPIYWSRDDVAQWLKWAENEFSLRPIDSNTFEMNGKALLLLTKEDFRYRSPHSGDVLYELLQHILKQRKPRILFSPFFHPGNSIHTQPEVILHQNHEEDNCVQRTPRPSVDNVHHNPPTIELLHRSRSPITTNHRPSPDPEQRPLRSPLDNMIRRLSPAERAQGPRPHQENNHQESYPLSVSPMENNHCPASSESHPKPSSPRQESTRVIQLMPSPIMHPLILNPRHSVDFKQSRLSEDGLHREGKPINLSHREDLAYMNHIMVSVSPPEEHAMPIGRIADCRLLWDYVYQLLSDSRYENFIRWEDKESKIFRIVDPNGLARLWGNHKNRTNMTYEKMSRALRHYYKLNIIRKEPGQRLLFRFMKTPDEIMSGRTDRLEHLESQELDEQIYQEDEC

GACTTT: the binding signal with ERF was 1.09 fold enrichment (6-mer frequency, TF over GST control); with ETV3L, 1.13 fold enrichment (6-mer frequency, TF over GST control); in the assay with ETS2 it was 1.17 fold enrichment (6-mer frequency, TF over GST control); with ETV7, 1.2 fold enrichment (6-mer frequency, TF over GST control); with ELF5 it was 1.13 fold enrichment (6-mer frequency, TF over GST control); in the assay with ETV3 it was 1.14 fold enrichment (6-mer frequency, TF over GST control). Further, in the assay with ETV6, the binding signal was 1.14 fold enrichment (6-mer frequency, TF over GST control).
On to GTCACT, for which the binding signal with ERF was 1.07 fold enrichment (6-mer frequency, TF over GST control); with ETV3L it was 1.08 fold enrichment (6-mer frequency, TF over GST control); with ETS2, 1.13 fold enrichment (6-mer frequency, TF over GST control); with ETV7, 1.09 fold enrichment (6-mer frequency, TF over GST control); with ELF5, 1.07 fold enrichment (6-mer frequency, TF over GST control); with ETV3, 1.01 fold enrichment (6-mer frequency, TF over GST control).
As to AGGCTC, the binding signal is 1.14 fold enrichment (6-mer frequency, TF over GST control) with ERF; 1.08 fold enrichment (6-mer frequency, TF over GST control) with ETV3L; 1.02 fold enrichment (6-mer frequency, TF over GST control) with ETS2; 1.04 fold enrichment (6-mer frequency, TF over GST control) in the assay with ETV7; 1.04 fold enrichment (6-mer frequency, TF over GST control) in the assay with ELF5; 1.01 fold enrichment (6-mer frequency, TF over GST control) with ETV3. For the same sequence, the binding signal with ETV6 was 1.16 fold enrichment (6-mer frequency, TF over GST control).
Regarding TTTAGT, the binding signal is 1.03 fold enrichment (6-mer frequency, TF over GST control) with ERF; 1.09 fold enrichment (6-mer frequency, TF over GST control) with ETV3L; 1.04 fold enrichment (6-mer frequency, TF over GST control) with ETS2; 1.04 fold enrichment (6-mer frequency, TF over GST control) with SPDEF; 1.11 fold enrichment (6-mer frequency, TF over GST control) with ETV3; 1.12 fold enrichment (6-mer frequency, TF over GST control) with ETV6.
GTTTGG: the binding signal in the assay with ERF is 1.11 fold enrichment (6-mer frequency, TF over GST control); with ETV3L, 1.09 fold enrichment (6-mer frequency, TF over GST control); in the assay with ETS2, 1.07 fold enrichment (6-mer frequency, TF over GST control); in the assay with ETV7, 1.12 fold enrichment (6-mer frequency, TF over GST control); with ELF5, 1.1 fold enrichment (6-mer frequency, TF over GST control); with ETV3, 1.1 fold enrichment (6-mer frequency, TF over GST control).
In the case of TGGTAG, the binding signal with ERF was 1.11 fold enrichment (6-mer frequency, TF over GST control); in the assay with ETV3L it was 1.02 fold enrichment (6-mer frequency, TF over GST control); with ETS2, 1.04 fold enrichment (6-mer frequency, TF over GST control); in the assay with ETV7 it was 1.18 fold enrichment (6-mer frequency, TF over GST control); with ELF5, 1.1 fold enrichment (6-mer frequency, TF over GST control); with ETV3, 1.1 fold enrichment (6-mer frequency, TF over GST control).
TAGCTG: the binding signal with ERF is 1.16 fold enrichment (6-mer frequency, TF over GST control); with ETV3L it was 1.14 fold enrichment (6-mer frequency, TF over GST control); with ETS2 it was 1.04 fold enrichment (6-mer frequency, TF over GST control); in the assay with ETV7, 1.15 fold enrichment (6-mer frequency, TF over GST control); in the assay with ELF5, 1.13 fold enrichment (6-mer frequency, TF over GST control); with ETV3 it was 1.23 fold enrichment (6-mer frequency, TF over GST control). The binding signal with ETV6 was 1.2 fold enrichment (6-mer frequency, TF over GST control).

Values taken from publication PMC7862700, “An all-to-all approach to the identification of sequence-specific readers for epigenetic DNA modifications on cytosine”.
